Laboratory results: PubChem BioAssay AID651551 (Sanford-Burnham Center for Chemical Genomics, 2012)

Assay: GAPDH versus PEG-3 reporter suppression – cell-based, luminescence, counter-screen for PEG-3 promoter inhibitor project, SAR follow-up (AID 651551)
Conditions: HeLa PEG-Prom / GAPDH luciferase reporter, 6 or 24 h, run 1, 24 h; at 99 µM (top of the series)

Structure (SMILES) | inhibition % (higher = more inhibition) [%]
CCn1nc(C(=O)Nc2nc(-c3ccccn3)cs2)c2ccccc2c1=O | 32.8
Cc1cc(NC(=O)c2ccccc2C)n(-c2nc3ccccc3[nH]2)n1 | 57.6
COc1ccccc1Nc1nc(-c2sc(NC(=O)c3ccco3)nc2C)cs1 | 68.4
Cc1ccc(Cl)cc1Nc1nc(-c2sc(NC(=O)c3ccco3)nc2C)cs1 | 78
COc1ccc(Cl)cc1Nc1nc(-c2sc(NC(=O)c3ccccc3)nc2C)cs1 | 74.9
Cc1cc(NC(=O)c2ccccc2)n(-c2nc3ccccc3[nH]2)n1 | 14.1
CCn1cc(C(=O)NCc2ccco2)c(=O)c2cc(S(=O)(=O)N3CCCC3)ccc21 | 56.3
COc1ccc(-n2nc(C(=O)NCC(=O)Nc3ccc(OC)c(OC)c3)c3ccccc3c2=O)cc1 | 84.2
COCCCNC(=O)c1ccc(Cn2c(=O)c3ccccc3n(Cc3ccccc3C#N)c2=O)cc1 | 73.3
Cc1cc(NC(=O)c2ccccc2C(F)(F)F)n(-c2nc3ccccc3[nH]2)n1 | 97.3
CCCn1nc(C(=O)Nc2nc(-c3ccccn3)cs2)c2ccccc2c1=O | 73.2
Cc1nc(NC(=O)c2ccccc2)sc1-c1csc(Nc2cccc(Cl)c2C)n1 | 43.1
Cc1nc(NC(=O)c2ccccc2)sc1-c1csc(Nc2ccccc2Cl)n1 | 22.6
O=C(Nc1nccs1)c1nn(-c2ccccc2)c(=O)c2ccccc12 | 38.3
Cc1cc(NC(=O)c2cccc(C)c2C)n(-c2nc3ccccc3[nH]2)n1 | 27.5
COc1ccc(-n2nc(C(=O)NCC(=O)Nc3cccc(OC)c3)c3ccccc3c2=O)cc1 | 28.1
CCCn1nc(C(=O)Nc2nc3ccccc3s2)c2ccccc2c1=O | 37.5
CCCn1nc(C(=O)Nc2nc(-c3ccncc3)cs2)c2ccccc2c1=O | 88.9
Cc1cc(NC(=O)c2ccccc2)n(-c2nc3ccccc3n2C)n1 | 6.34
O=C(Nc1nc2ccccc2s1)c1nn(-c2ccccc2)c(=O)c2ccccc12 | 40.7
Cc1nc(NC(=O)c2ccccc2)sc1-c1csc(Nc2ccccc2)n1 | 92
O=C(Nc1nc(-c2ccccc2)cs1)c1nn(-c2ccccc2)c(=O)c2ccccc12 | 23.5
COc1ccc(-n2nc(C(=O)NCC(=O)Nc3cc(OC)c(OC)c(OC)c3)c3ccccc3c2=O)cc1OC | 69.6
